A selection: hits, their analogues and other compounds. The true share with any hit is near 1.6%.
CendR NRP1 mod: modulators of CendR peptide binding to NRP-1, primary screen, biochemical, fluorescence polarization, uHTS | FAM-RPARPAR peptide binding to NRP-1 | AID 602438, 2012 | Neuropilin-1 (Homo sapiens), O14786 | inhibition, % at 25 µM | 360,000 compounds, 0.85% hits;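 active means inhibition or corrected inhibition above about 18%, plus a signal ratio from 0.5 to 1.5, limit read from the data, passing the limit was not always enough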
VLA-4 inh: inhibition in human VLA-4 binding assay, primary screen, VLA-4 allosteric modulator project, MLPCN library, flow cytometry, VLA-4 expressing cells; Integrin alpha-4 (Homo sapiens), P13612; ligand binding flow cytometry; inhibition, % (about 7 µM as worked out from the volumes in the protocol); 330,000 compounds, 0.2% hits; in the data active means inhibition above about 50%
ATG4B inh: ATG4B protease inhibitors, primary screen, biochemical, fluorescence, uHTS | 340,000 compounds, 0.51% hits | ATG4B cleavage of LC3-PLA2, NBD-HPC fluorescence, 1 h | inhibition, % at 8.33 µM | Cysteine protease ATG4B (Homo sapiens), Q9Y4P1; in the data active means inhibition above about 40%
Target sequence (Q9Y4P1 whole entry, looked up): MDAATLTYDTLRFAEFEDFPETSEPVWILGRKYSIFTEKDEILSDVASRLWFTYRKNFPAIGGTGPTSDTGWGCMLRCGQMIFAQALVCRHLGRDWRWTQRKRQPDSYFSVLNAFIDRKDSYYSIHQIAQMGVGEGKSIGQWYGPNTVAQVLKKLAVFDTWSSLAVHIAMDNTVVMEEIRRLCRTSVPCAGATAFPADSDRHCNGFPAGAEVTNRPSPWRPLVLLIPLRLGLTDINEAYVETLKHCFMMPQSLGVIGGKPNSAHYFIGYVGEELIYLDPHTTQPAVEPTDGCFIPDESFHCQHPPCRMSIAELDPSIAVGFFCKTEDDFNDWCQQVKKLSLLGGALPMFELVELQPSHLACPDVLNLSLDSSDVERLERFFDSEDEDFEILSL
PKA-R2B activ: activators of PKA-R2B holoenzyme, primary screen, biochemical, fluorescence polarization, Cy5-IP20, human; activation, % at 11.4 µM; cAMP-dependent protein kinase catalytic subunit beta (Homo sapiens) + cAMP-dependent …; PKA-R2B holoenzyme dissociation; R2B truncated from residue 108, S112A mutant; 0% DMSO only, 100% 113 µM cGMP; AID 504700, 2011; 340,000 compounds, 0.079% hits;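 active means activation above a cutoff set at the mean over all compounds plus 3 SD, cut at about 18% in these data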;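 further: higher means more holoenzyme dissociation and a rise in polarization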
PKA-R1A act: activators of PKA-R1A holoenzyme, primary screen, biochemical, fluorescence polarization, Cy5-IP20, bovine R1A, mouse PKAc; cAMP-dependent protein kinase type I-alpha regulatory subunit (Bos taurus) + …; PKA-R1A dissociation; scaled: DMSO 0%, 113 µM cGMP 100%; activation, % at 11.4 µM; 340,000 compounds, 0.083% hits; AID 504707, 2011;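 active means percent activation above the mean of all tested compounds plus 3 SD, cut at about 19% in these data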;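 further: higher means more PKAc released from R1A so a rise in polarization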
An asterisk follows results filed as active.

Results for S=C(NCCCCNC(=S)NCc1ccccc1)NCc1ccccc1 ?
CendR NRP1 mod: -5; VLA-4 inh: 6; ATG4B inh: 4; PKA-R2B activ: -5; PKA-R1A act: -8

How did O=C1N/C(=C/c2cccn2-c2ccc(F)cc2)C(=O)N1Cc1ccccc1F do in these assays?
CendR NRP1 mod: 43*; VLA-4 inh: 11; ATG4B inh: -4; PKA-R2B activ: 1; PKA-R1A act: -2

Results for O=C(CC[C@H]1O[C@@H](n2ccc(=O)[nH]c2=O)[C@H](O)[C@@H]1O)NCc1ccccc1 ?
CendR NRP1 mod: 0

How did CN(CCOc1ccc(Cl)cc1)c1ccc(S(=O)(=O)N2CCCCC2)cn1 do in these assays?
CendR NRP1 mod: 19*; VLA-4 inh: 0; ATG4B inh: -10; PKA-R2B activ: -3; PKA-R1A act: -2

Results for O=C(Nc1sc2c(c1C(=O)O)CCC2)c1ccccc1Cl ?
CendR NRP1 mod: -2; VLA-4 inh: 1; ATG4B inh: 12; PKA-R2B activ: 13; PKA-R1A act: -10

What do the screens show for `CC(C(=O)NC1CCCC1)n1c(C2CCCC2)nc2ccccc21` (stereo not drawn)?
CendR NRP1 mod: 17

What do the screens show for `CCOc1ccccc1NC(=O)C(c1ccccc1)N1CCN(CC(=O)N2CCCC2)CC1` (stereo not drawn)?
CendR NRP1 mod: 2; VLA-4 inh: -11; ATG4B inh: -10; PKA-R2B activ: -9; PKA-R1A act: 4

Results for Cc1ccc(F)c([C@H]2[C@@H]3C=CCC[C@@]3(C)C(=O)N2Cc2ccccc2)c1 ?
CendR NRP1 mod: 28*; VLA-4 inh: 2; ATG4B inh: 23; PKA-R2B activ: 4; PKA-R1A act: -10

How did Cc1ccnc(NC(=O)CCC(=O)N(CC(=O)NC2CCCCC2)Cc2ccccc2)c1 do in these assays?
CendR NRP1 mod: 31*; VLA-4 inh: 7; ATG4B inh: 0; PKA-R2B activ: -2; PKA-R1A act: -9

Results for O=C(Nc1ccc(Cl)c(Cl)c1)N[C@@H]1CC[C@@H](CCn2cc(C3CCCCC3)nn2)O[C@@H]1CO ?
CendR NRP1 mod: -2

How did CCC(C)N(C(=O)CSc1nnc(-c2cccs2)n1C1CC1)C1CCS(=O)(=O)C1 (stereo not drawn) do in these assays?
CendR NRP1 mod: -9; ATG4B inh: -1; PKA-R2B activ: -23; PKA-R1A act: -3

Results for C/C(=N\NC(=O)c1cccc(N/N=C(\C)c2ccco2)c1)c1ccco1 ?
CendR NRP1 mod: -24; ATG4B inh: 4; PKA-R2B activ: -1; PKA-R1A act: -4

What do the screens show for `CC(C)(C)OC1NS(=O)(=O)OCC1NCOC(Cl)(Cl)Cl` (stereo not drawn)?
CendR NRP1 mod: 26*; VLA-4 inh: 0; ATG4B inh: -3; PKA-R2B activ: 0; PKA-R1A act: -9

Results for CCCCN(C)c1c(C)nc2ccc(C(=O)NCCOc3ccc(OC)cc3)cn12 ?
CendR NRP1 mod: 0

Results for COC(=O)c1ccccc1NS(=O)(=O)c1ccc(NC(C)=O)cc1 ?
CendR NRP1 mod: 35*; VLA-4 inh: -2; ATG4B inh: 6; PKA-R2B activ: 10; PKA-R1A act: 2

Results for CNC(=S)N1N=C(c2ccc(Br)cc2)CC1c1ccc(Br)cc1 (stereo not drawn) ?
CendR NRP1 mod: 10; VLA-4 inh: 3; ATG4B inh: -5; PKA-R2B activ: 3; PKA-R1A act: 5

Results for COc1ccc(N/C(N)=N/c2nc(C)cc(C)n2)c(OC)c1 ?
CendR NRP1 mod: 30*; VLA-4 inh: -4; ATG4B inh: 3; PKA-R2B activ: -3; PKA-R1A act: -10

Results for CCOC1OC2C(CO)OC(n3cnc4c(N)ncnc43)C2O1 (stereo not drawn) ?
CendR NRP1 mod: 2; VLA-4 inh: 26; ATG4B inh: -14; PKA-R2B activ: 1; PKA-R1A act: -3

What do the screens show for `CCOc1cnc(-c2ccc(Cl)cc2)o1`?
CendR NRP1 mod: -8; VLA-4 inh: 0; ATG4B inh: 3; PKA-R2B activ: -9; PKA-R1A act: -3

How did CSc1nnc(Cc2cc(=O)[nH]c(=O)[nH]2)n1-c1cccc(C)c1 do in these assays?
CendR NRP1 mod: -2; VLA-4 inh: 18; ATG4B inh: -12; PKA-R2B activ: 4; PKA-R1A act: -14

Results for COc1ccc(S(=O)(=O)NC(=O)C2(C)CCN2C(=O)Cc2cc(C)cc(C)c2)cc1 (stereo not drawn) ?
CendR NRP1 mod: -2

Results for O=C(CN(CCc1ccccc1)S(=O)(=O)c1ccc(Cl)cc1)N/N=C/c1ccccc1C(=O)O ?
CendR NRP1 mod: 5; VLA-4 inh: 7; ATG4B inh: -1; PKA-R2B activ: -4; PKA-R1A act: -16

What do the screens show for `Cc1cc2c(cc1C)-n1nnnc1C(N1CCN(C(=O)OCc3ccccc3)CC1)C(=O)N2` (stereo not drawn)?
CendR NRP1 mod: -4

How did CC1(c2nnc(-c3ccc(F)cc3)o2)CC(c2ccc(F)cc2)=NO1 (stereo not drawn) do in these assays?
CendR NRP1 mod: 24*; VLA-4 inh: 2; ATG4B inh: -4; PKA-R2B activ: -3; PKA-R1A act: -7

Results for CCCn1cnc2c1c(=O)n(CCCCC(C)=O)c(=O)n2C ?
CendR NRP1 mod: 32*; VLA-4 inh: 9; ATG4B inh: 2; PKA-R2B activ: -7; PKA-R1A act: 6

How did COc1cc(NS(=O)(=O)c2ccc(C)c(C)c2)c(OC)cc1Cl do in these assays?
CendR NRP1 mod: 27*; VLA-4 inh: -7; ATG4B inh: 4; PKA-R2B activ: 5; PKA-R1A act: -1

How did N=c1c2c(n(Cc3ccc(F)cc3)c3c1CCC3)CCCC2 do in these assays?
CendR NRP1 mod: 24*; VLA-4 inh: 2; ATG4B inh: -4; PKA-R2B activ: 4; PKA-R1A act: 2

What do the screens show for `CCCCCCCCCCCCCCCC[n+]1cccc2ccccc21`?
CendR NRP1 mod: 42*; VLA-4 inh: -23; ATG4B inh: 51*; PKA-R2B activ: 2; PKA-R1A act: 6

How did CCOC(=O)c1cc2c(=O)n3ccccc3nc2n(CC2CCCO2)c1=NC(=O)/C=C/c1ccccc1 (stereo not drawn) do in these assays?
CendR NRP1 mod: 29*; VLA-4 inh: -15; ATG4B inh: 5; PKA-R2B activ: -5; PKA-R1A act: -2

What do the screens show for `O=C(NCc1cccc(Cl)c1)c1ccncc1`?
CendR NRP1 mod: -1; VLA-4 inh: -2; ATG4B inh: 4; PKA-R2B activ: -4; PKA-R1A act: 5

Source: PubChem (several laboratories)
